The values below come from PubChem BioAssay (NCATS).

The target of experiment [1] is Cytochrome P450 1A2 (Homo sapiens) (UniProt P05177). Description: p450-cyp1a2 (AID 410; calls by dose curve; also: potency is read from the fitted curve at half-maximal effect;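 as to activity change, negative = inhibition: -100% = full effect of reference inhibitor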). Put shortly: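 Read-out is luminescence from luciferin produced by CYP1A2 demethylation of Luciferin-ME (100uM, at Km). Detection reagent stopped the 60 min NADPH-dependent reaction; signals were normalized to 57 uM furafylline.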
Experiment [2] addresses Glucocorticoid receptor (Homo sapiens) (UniProt P04150). Description: GR-GFP Redistribution (AID 450;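 active = compounds whose dose series gives a full or clear partial fitted curve of increased nuclear translocation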; also: potency is read from the fitted curve at half-maximal effect). To be noted: U2OS GR-GFP nuclear translocation, laser cytometry, 2 h.
Experiment [3] has the same target. The experiment can be described thus: GR-EFC Redistribution (AID 451; calls by dose curve; also: potency is read from the fitted curve at half-maximal effect). The conditions noted are these: CHO-K1 GR-EFC translocation, beta-gal luminescence, 2 h. The procedure, abridged:
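Translocation of GR-ED fusion to nuclear EA restores b-gal, read by luminescence after 1 h room-temperature detection. Engineered CHO-K1 biosensor cells, 1,000/well, exposed 2 h at 37 C to titrations up to 46 uM final.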

The target of experiment [4] is Mitogen-activated protein kinase 10 (Mus musculus) (UniProt Q61831). Description: JNK3 AlphaScreen Assay (AID 530; active = well fitted curve in either direction with a large enough effect, not every such curve was filed as active;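 also: kinase came from lysate of stimulated human HepG2 cells; signal reports phosphorylation of biotinylated GST-cJun 1-79 at Ser73 with 10 µM ATP; % is scaled to controls: 0 for no effect and ±100 for the full control effect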). Put shortly: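 Kinase buffer: 20 mM Tris-HCl pH 7.6, 10 mM MgCl2, 1 mM DTT, 0.1 mM Na3VO4, 0.01% Tween-20; ATP 10 uM. Substrate biotin-GST-cJun(1-79), enzyme from activated HepG2 lysates. Detection by Ser73 phospho-antibody AlphaScreen.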
Experiment [5] can be described thus: qHTS Assay for Lipid Storage Modulators (AID 1519; calls by dose curve). To be noted: Drosophila S3 cells, BODIPY lipid droplet/cell ratio, laser cytometry, cells loaded with oleic acid. Put shortly:
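Cells seeded at 5,000 per well were treated with compounds over a concentration series and loaded with oleic acid (400 uM, as added). Lipid droplet fluorescence (488 nm excitation, 500-530 nm channel) was read by laser-scanning cytometry and normalized to 20 uM Triacsin C.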
(In qHTS, concentration-response curves come from the screen itself.)

Experiment [6] has as its target Ubiquitin carboxyl-terminal hydrolase 1 (Homo sapiens) (UniProt O94782). Description: Inhibitors of USP1/UAF1: Pilot qHTS (AID 504865).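 Also: rhodamine fluorescence freed from ubiquitin-rhodamine substrate followed over time; top concentration of the series differs between compounds; % is scaled to controls: 0 for no effect and ±100 for the full control effect; nearly all actives have a fitted effect of over 35% in size.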 The procedure, abridged: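 Deubiquitinase activity followed as kinetic rhodamine fluorescence release from 150 nM Ub-Rho. 1 nM USP1/UAF1 with compound, after 15 min room-temperature preincubation, in HEPES pH 7.8 buffer containing TCEP, EDTA, BSA and Tween-20.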

Experiment [7] concerns the target DNA dC->dU-editing enzyme APOBEC-3G (Homo sapiens) (UniProt Q9HC16). Description: qHTS for inhibitors of Vif-A3G interactions: Validation (AID 588379). Also: 0% is about no effect. The procedure, abridged: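 Yellow fluorescence (Ex 488, Em 500-530) of Vif-coexpressing HeLa A3G-eYFP cells, scanned by Acumen cytometer, reports blocked A3G degradation. Cells plated at 700/well overnight at 37 deg C before compound addition, then a further overnight compound incubation at 37 deg C.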

Experiment [8] deals with Zika virus NS2B-NS3 protease. The experiment can be described thus: Primary screen GU AMC qHTS for Zika virus inhibitors (AID 1347154). Also: nearly all actives have a fitted effect of over 70% in size. Also: potency is read from the fitted curve at half-maximal effect.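 As to activity change, negative = inhibition: 0% = no-inhibitor control and -100% = no-enzyme control.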 Put shortly:
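Fluorogenic AMC-substrate cleavage by noncovalent NS2B-NS3 protease complex (25 nM, pH 8.0 Tris buffer with Tween 20) followed for 15 minutes at room temperature (~20% conversion). Percent inhibition from ex340/em450 signal change, fitted by 4-parameter Hill equation.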

Experiment [9] is described as follows: Primary qHTS for small molecule stabilizers of the endoplasmic reticulum resident proteome: Secreted ER Calcium Modulated Protein (SERCaMP) assay (AID 1508630). Also: % is scaled to controls: 0 for no effect and ±100 for the full control effect. The procedure, abridged:
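The SH-SY5Y reporter protocol was run at 3 concentrations up to 38.3 uM (primary) or 11 concentrations (follow-up): 16 h compound, 100 nM thapsigargin for 4 h, then extracellular luciferase luminescence.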

The nature of experiment [10]: AP1 Signaling Pathway (AID 357; active = well fitted curve in either direction with a large enough effect, not every such curve was filed as active;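 also: ME-180 reporter cells stimulated with EGF at its EC50 level; % is scaled to controls: 0 for no effect and ±100 for the full control effect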). The conditions noted are these: ME-180 AP-1-bla reporter, EGF-induced, beta-lactamase ratio, 5 h; at 17.2 µM (top of the series). Put shortly: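 Titration-series screen for positive or negative modulators of EC50 EGF-induced signaling in ME-180 cells carrying an AP-1-driven beta-lactamase reporter. After 5 hours at 37 degrees Celsius, CCF4 460nm/530nm emission ratio gave %Activity; AC50 values derived.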

A short description of experiment [11]: Stat Signaling Pathway (AID 446; active = well fitted curve in either direction with a large enough effect, not every such curve was filed as active;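 also: ME-180 cervical cancer cells given 40 pM IL-6 alongside compound; SIE-controlled beta-lactamase reporter measured as 460/530 nm FRET emission ratio; % is scaled to controls: 0 for no effect and ±100 for the full control effect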). The conditions noted are these: ME-180 (cervical carcinoma) SIE beta-lactamase reporter, IL-6 stimulated, 5 h. The procedure, abridged: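 FRET read-out (405 nm excitation, 460/530 nm emission) of a beta-lactamase reporter under a STAT-inducible element in ME-180 cervical carcinoma cells. Cells with compound receive 40 pM IL-6 for 5 h. Values are normalised to AC90 stimulation and AC90 JAK-inhibitor controls.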

The target in experiment [12] is 3',5'-cyclic-AMP phosphodiesterase 4B (Homo sapiens) (UniProt Q07343). The experiment can be described thus: qHTS Assay for Inhibitors of PDE-IV (AID 607; active = well fitted activation curve with a large enough effect in the main read-out, with a control signal flat, not every such curve was filed as active; also: % of control where 0% means no effect). Put shortly:
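Cell-based read-out of cAMP via a modified cyclic nucleotide-gated channel and membrane potential dye (535/590 nm) in HEK293 cells expressing PDE4 endogenously. Compounds tested up to 22.9 uM final; 100 uM RO 20-1724 reference.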

The target of experiment [13] is Guanine nucleotide-binding protein G(i) subunit alpha-1 (Homo sapiens) (UniProt P63096). The experiment can be described thus: qHTS Assay for Inhibitors of RGS12 GoLoco Motif Activity (Green Fluorophore) (AID 879).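 Also: 0% = labeled peptide with Gαi1 and full inhibition = labeled peptide alone without protein; negative values mean loss of peptide binding seen as reduced polarization.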 Put shortly:
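A drop in FITC polarization marked displacement of the FITC-tagged RGS12 GoLoco peptide (10 nM) from Gαi1 (50 nM). Compounds were incubated 10 min at room temperature in Tris pH 7.5 buffer containing 150 mM NaCl, 0.1 mM GDP and 0.05% NP40; unlabeled peptide titration served as control.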

Experiment [14] addresses Cytochrome P450 3A4 (Homo sapiens) (UniProt P08684). The experiment can be described thus: qHTS Assay for Activators of Cytochrome P450 3A4 (AID 885). Also: nearly all actives have a fitted effect of over 65% in size. The procedure, abridged:
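Luminescent readout of luciferin formed from 25 uM Luciferin-PPXE (KM level) by 20 nM CYP3A4 in 200 mM KPO4, with 60 min NADPH-driven reaction at room temperature after 10 min compound exposure. Ketoconazole (57 uM) defined 100% inhibition.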

The target in experiment [15] is Cytochrome P450 2D6 (Homo sapiens) (UniProt P10635). Description: qHTS Assay for Inhibitors and Substrates of Cytochrome P450 2D6 (AID 891).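 Also: luciferin methyl ether substrate demethylated by CYP2D6 with NADPH regeneration; % is scaled to controls: 0 for no effect and ±100 for the full control effect; nearly all actives have a fitted effect of over 60% in size.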 The procedure, abridged:
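Luminescent read-out of luciferin formed by 5 nM human CYP2D6 demethylating 30 uM Luciferin-ME EGE (Km level) over 60 min at room temperature after NADPH regeneration addition. Data normalized to full inhibition by 1.43 uM quinidine.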

The nature of experiment [16]: Confirmation and Secondary Assay for Modulators of Hemoglobin Beta Chain Splicing at IVS2 654 locus (AID 910).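 Also: HeLa cells stably carrying EGFP split by mutant beta-globin IVS2-654 intron; per-well total GFP intensity by laser scanning cytometry after 2-day treatment; % of control where 0% means no effect.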 Put shortly:
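Readout: per-well total peak green fluorescence (488 nm ex, 500–520 nm em) from objects 5–250 µm, reflecting correct splicing of an EGFP-654 reporter. Compounds were applied for 2 days at 37 °C to overnight-plated HeLa EGFP-654 cells; controls were DMSO and 500 nM IVS2-654 PNA.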

Experiment [17] is described as follows: qHTS Assay for Identification of Small Molecule Agonists for Thrombopoietin (TPO) Signaling Pathway (AID 917). Also: % is scaled to controls: 0 for no effect and ±100 for the full control effect. Put shortly:
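Luciferase reporter (Glycoprotein IIb promoter) in IL-3-deprived Ba/F3 cells carrying human TPO receptor; compounds co-added with 26 pM TPO, incubated 24 h, 37 C. Steadylite luminescence measured after 10 min.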

Experiment [18] in a line: Confirmation and Secondary Assay for Modulators of Hemoglobin Beta Chain Splicing at IVS2 705 locus (AID 930).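 Also: HeLa cells stably expressing the EGFP-705 splicing reporter; GFP fluorescence per well restored by corrected splicing of the IVS2-705 intron in EGFP; % of control where 0% means no effect.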 The procedure, abridged: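 Stable HeLa line with EGFP disrupted by mutant beta-globin intron 2 (705). Overnight attachment, then 2 days of compound at 37C, 5% CO2. Signal: peak GFP intensity summed over objects 5-250 µm.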
The target in experiment [19] is Pyruvate kinase (Leishmania mexicana) (UniProt Q27686). The experiment can be described thus: qHTS Validation Assay for Inhibitors of Leishmania Mexicana Pyruvate Kinase (AID 945).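 Also: 0% = DMSO only neutral control wells.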 Put shortly:
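Mutant LmPYK (E451W), 0.2 nM, plus 0.5 mM PEP and 0.1 mM ADP in 50 mM imidazole pH 7.2 containing 0.01% Tween 20 and 0.05% BSA. Incubated 1 h at room temperature; luminescence via PKLight, normalized to DMSO.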

In experiment [20] the target is Pyruvate kinase PKM (Homo sapiens) (UniProt P14618). Description: qHTS Assay for Activators of Human Muscle Pyruvate Kinase (AID 954; active = well fitted curve in the direction sought with a large enough effect, not every such curve was filed as active;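 also: 0% = uninhibited enzyme and -100% = no enzyme or full thiadiazolimine inhibition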). Put shortly: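 ATP production by PKM2 detected via luciferase luminescence after 1 h room-temperature reaction (0.1 nM enzyme, PEP at Km 0.5 mM, ADP 0.1 mM, pH 7.2 imidazole buffer). Inhibition scaled to no-enzyme control; activation referenced to 0.3 nM enzyme wells.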

Experiment [21] addresses Alpha-galactosidase A (Homo sapiens) (UniProt P06280). The experiment can be described thus: Counterscreen for Glucocerebrosidase Inhibitors: qHTS Assay for Human alpha-Galactosidase at pH 4.5 (AID 992). Also: 0% is about no effect. Put shortly:
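Fluorogenic 1536-well qHTS at pH 4.5 (citrate, Tween-20): 2 nM enzyme, 80 uM 4-MU-alpha-galactoside, 20 min room temperature, NaOH/glycine stop. Titration 0.7 nM to 77 uM, data normalized to no-enzyme and full-activity controls, Hill-fitted AC50.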

The target of experiment [22] is alpha-glucosidase (Oryza sativa, rice) (UniProt Q653V4). The experiment can be described thus: Counterscreen for Glucocerebrosidase Inhibitors: qHTS Assay for Rice alpha-Glucosidase at pH 5.0 (AID 997).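 Also: 0% = full activity with enzyme and -100% = basal without enzyme.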 The procedure, abridged:
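Endpoint fluorogenic assay at pH 5.0: compounds (0.7 nM to 77 uM) titrated against 4 nM rice enzyme and 400 uM 4-MU-alpha-glucoside for 20 min at room temperature; NaOH/glycine stop, read ex 365/em 440 nm, Hill-fitted AC50.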
(In general: A counterscreen serves to expose hits that act by an unwanted route or on another target.)

[23] abbreviates: measured here: cell count channel max response.
Where [24] appears, read: measured here: lipid channel max response.

Molecules are shown by their SMILES. “And” between values parts separate entries of the source, which are not always exact repeats. Equal entries are not always repeated. Results filed as inconclusive are left out. The source made the active and inactive calls. Unless noted, calls follow the shape of the dose curve; as a rule, active = well fitted curve in the direction sought with a large enough effect; inconclusive = small, poorly fitted or top-dose-only effect, or another doubt; inactive = no such curve, though single readings can be large; an effect the other way counts as inactive or inconclusive. Where only a bound is given, the exact number is not on record here.

Chain of Glucocorticoid receptor (Homo sapiens) (P04150 whole entry, looked up): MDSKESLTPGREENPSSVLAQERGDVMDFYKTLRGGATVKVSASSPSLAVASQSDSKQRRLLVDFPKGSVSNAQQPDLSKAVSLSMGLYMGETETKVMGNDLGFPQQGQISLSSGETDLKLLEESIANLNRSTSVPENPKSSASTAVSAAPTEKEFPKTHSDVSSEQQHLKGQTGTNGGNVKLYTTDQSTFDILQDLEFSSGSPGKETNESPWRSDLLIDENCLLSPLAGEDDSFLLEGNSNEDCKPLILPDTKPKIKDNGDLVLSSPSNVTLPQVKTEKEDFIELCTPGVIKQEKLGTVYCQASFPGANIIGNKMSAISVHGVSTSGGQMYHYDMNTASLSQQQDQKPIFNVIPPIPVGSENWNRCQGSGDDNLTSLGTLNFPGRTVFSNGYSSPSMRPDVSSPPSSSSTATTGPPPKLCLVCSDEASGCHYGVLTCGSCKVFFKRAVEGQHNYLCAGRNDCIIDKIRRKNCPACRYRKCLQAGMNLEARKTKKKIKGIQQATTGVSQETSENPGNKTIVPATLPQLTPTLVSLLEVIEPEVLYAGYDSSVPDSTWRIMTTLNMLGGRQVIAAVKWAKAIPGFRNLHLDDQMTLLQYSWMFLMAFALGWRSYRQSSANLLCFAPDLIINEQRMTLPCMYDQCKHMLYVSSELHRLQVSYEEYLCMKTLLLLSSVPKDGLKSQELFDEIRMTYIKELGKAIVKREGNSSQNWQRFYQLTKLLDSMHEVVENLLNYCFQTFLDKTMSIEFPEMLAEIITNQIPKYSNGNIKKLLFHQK
Chain of Ubiquitin carboxyl-terminal hydrolase 1 (Homo sapiens) (O94782 whole entry, looked up): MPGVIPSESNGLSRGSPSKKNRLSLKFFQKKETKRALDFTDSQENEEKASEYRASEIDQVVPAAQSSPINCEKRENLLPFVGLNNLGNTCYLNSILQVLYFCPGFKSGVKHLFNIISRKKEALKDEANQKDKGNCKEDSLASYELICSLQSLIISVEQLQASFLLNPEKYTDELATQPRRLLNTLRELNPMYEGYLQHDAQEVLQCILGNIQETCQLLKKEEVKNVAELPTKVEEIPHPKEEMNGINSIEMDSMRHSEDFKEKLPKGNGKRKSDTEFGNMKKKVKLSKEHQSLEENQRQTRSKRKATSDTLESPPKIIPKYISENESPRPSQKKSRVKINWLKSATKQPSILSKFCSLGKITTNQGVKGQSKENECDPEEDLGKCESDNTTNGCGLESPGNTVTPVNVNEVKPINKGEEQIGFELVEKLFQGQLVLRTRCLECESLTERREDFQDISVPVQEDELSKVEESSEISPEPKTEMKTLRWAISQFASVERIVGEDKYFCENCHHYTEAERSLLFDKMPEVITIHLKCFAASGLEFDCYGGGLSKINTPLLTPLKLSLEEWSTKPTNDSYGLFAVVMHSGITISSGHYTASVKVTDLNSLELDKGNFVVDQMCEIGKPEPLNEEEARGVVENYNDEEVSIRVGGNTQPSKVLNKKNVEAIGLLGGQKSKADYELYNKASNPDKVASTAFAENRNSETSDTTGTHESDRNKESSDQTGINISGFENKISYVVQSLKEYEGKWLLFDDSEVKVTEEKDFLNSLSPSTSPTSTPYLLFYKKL
Chain of Cytochrome P450 1A2 (Homo sapiens) (P05177 whole entry, looked up): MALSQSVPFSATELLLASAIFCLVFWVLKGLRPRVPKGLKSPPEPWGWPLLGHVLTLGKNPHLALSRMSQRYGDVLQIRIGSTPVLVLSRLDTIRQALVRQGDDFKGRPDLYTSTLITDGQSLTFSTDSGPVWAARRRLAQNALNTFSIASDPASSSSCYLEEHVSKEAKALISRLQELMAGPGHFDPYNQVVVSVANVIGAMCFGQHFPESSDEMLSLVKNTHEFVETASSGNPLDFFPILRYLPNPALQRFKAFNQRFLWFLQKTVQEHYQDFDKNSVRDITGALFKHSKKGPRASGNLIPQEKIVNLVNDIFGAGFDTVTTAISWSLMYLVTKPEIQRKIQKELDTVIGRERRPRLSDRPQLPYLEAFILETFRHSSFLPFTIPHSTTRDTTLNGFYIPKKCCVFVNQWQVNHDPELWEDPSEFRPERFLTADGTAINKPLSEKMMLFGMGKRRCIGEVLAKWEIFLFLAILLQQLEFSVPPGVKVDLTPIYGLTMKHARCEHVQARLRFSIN
Chain of 3',5'-cyclic-AMP phosphodiesterase 4B (Homo sapiens) (Q07343 whole entry, looked up): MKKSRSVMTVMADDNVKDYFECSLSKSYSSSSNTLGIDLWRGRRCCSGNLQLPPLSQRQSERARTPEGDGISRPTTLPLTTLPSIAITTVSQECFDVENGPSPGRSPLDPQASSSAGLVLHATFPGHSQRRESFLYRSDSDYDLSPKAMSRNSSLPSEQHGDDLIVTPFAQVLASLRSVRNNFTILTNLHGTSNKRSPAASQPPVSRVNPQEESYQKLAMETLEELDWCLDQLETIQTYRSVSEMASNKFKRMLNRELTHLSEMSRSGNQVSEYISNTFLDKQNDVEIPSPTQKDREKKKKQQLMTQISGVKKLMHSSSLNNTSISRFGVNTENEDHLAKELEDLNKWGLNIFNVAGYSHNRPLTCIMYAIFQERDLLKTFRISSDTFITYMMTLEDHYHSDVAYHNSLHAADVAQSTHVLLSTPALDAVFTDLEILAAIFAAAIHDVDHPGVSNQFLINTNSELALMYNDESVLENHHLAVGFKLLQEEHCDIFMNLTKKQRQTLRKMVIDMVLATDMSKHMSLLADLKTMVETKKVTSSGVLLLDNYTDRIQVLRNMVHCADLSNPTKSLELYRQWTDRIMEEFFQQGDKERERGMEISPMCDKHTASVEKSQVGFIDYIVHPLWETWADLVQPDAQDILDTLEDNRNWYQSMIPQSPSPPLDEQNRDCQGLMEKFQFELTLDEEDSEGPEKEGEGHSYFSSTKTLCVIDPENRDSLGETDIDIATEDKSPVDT
Chain of DNA dC->dU-editing enzyme APOBEC-3G (Homo sapiens) (Q9HC16 whole entry, looked up): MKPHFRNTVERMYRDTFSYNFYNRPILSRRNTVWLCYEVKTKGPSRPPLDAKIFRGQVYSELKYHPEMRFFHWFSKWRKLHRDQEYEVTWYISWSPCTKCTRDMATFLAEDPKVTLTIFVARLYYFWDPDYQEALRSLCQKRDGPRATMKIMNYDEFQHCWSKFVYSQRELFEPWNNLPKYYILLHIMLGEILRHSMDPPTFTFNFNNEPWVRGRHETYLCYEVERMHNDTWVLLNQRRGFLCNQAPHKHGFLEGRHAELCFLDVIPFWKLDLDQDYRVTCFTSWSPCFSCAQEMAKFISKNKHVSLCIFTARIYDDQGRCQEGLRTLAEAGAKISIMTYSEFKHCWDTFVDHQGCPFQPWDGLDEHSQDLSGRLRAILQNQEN
Chain of Pyruvate kinase PKM (Homo sapiens) (P14618 whole entry, looked up): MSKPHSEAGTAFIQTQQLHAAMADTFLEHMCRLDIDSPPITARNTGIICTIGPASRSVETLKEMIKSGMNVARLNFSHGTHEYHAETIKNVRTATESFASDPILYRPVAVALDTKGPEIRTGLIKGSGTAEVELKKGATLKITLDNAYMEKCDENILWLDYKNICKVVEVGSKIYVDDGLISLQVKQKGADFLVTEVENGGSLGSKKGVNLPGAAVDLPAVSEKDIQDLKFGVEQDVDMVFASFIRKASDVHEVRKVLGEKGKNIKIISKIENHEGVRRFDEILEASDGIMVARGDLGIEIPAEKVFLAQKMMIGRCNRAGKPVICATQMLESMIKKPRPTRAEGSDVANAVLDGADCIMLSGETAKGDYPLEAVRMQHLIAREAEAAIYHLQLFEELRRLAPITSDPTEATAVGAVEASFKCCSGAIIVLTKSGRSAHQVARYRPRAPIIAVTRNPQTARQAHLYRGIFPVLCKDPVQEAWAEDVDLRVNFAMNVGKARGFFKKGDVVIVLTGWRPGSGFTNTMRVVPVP
Chain of Guanine nucleotide-binding protein G(i) subunit alpha-1 (Homo sapiens) (P63096 whole entry, looked up): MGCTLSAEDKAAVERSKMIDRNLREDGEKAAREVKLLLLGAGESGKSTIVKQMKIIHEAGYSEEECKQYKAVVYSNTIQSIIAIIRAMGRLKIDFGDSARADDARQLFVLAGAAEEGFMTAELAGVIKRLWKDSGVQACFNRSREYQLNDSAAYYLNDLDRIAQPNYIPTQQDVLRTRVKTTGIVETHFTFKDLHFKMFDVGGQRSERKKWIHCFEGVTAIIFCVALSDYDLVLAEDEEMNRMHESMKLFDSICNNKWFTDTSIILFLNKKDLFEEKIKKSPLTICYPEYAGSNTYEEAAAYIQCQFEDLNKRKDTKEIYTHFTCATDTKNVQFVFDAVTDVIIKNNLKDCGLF
Chain of Cytochrome P450 2D6 (Homo sapiens) (P10635 whole entry, looked up): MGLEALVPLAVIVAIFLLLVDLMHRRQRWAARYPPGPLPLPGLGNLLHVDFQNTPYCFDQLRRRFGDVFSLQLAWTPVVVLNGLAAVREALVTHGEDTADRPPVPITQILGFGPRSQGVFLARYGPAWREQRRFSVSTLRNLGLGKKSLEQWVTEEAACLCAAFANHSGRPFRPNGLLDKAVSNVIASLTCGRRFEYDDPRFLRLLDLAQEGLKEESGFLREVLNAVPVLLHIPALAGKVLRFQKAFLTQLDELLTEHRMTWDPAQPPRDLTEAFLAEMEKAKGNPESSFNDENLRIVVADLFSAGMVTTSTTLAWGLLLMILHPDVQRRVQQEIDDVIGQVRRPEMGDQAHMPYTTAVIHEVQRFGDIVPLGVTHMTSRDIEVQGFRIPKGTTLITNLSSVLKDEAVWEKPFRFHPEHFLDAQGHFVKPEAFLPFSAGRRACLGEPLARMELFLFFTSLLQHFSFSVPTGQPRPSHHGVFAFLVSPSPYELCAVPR
Chain of Alpha-galactosidase A (Homo sapiens) (P06280 whole entry, looked up): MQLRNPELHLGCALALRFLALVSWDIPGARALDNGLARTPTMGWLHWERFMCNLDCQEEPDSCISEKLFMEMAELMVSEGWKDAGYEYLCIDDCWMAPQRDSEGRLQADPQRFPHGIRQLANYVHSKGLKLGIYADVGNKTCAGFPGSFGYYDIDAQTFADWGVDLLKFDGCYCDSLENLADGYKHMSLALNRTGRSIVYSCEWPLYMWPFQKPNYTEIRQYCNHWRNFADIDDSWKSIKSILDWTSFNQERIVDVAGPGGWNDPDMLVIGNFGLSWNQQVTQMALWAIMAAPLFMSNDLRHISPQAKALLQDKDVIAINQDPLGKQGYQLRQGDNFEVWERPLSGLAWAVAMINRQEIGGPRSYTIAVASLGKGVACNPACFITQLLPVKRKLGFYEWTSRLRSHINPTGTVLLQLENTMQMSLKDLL

As for `CC[C@](N)(CCC(=O)O)C(=O)O`, the Potency was 20 µM (active) in experiment [1], > 46 µM (inactive) in experiment [2] and > 46 µM (inactive) in experiment [3]. Besides, the Potency result in experiment [4], in experiment [6], in experiment [7], in [8] and in [9] was “inactive” in each case. The activity change, negative = inhibition in experiment [5] (at 57.5 µM (top of the series)) is -0.484% (inactive). The max response was determined as 20.6% in experiment [5] (setting [23]) and 15.7% in experiment [5] (setting [24]).
As to `CCN(Cc1ccncc1)C(=O)[C@@H](CO)c1ccccc1`, the activity change, negative = inhibition was 5.81% (inactive) in [10] and -4.57% (inactive) in experiment [5] (at 25.7 µM (top of the series)). Moreover, in experiment [1], the Potency is 15.8 µM (active) and 10 µM (active). Moreover, the activity, negative = inhibition in experiment [11] (at 17.2 µM (top of the series)) was -6.07% (inactive); in [11] (at 38 µM (top of the series)), -7.02% (inactive). Moreover, the Potency result in [4], in experiment [12], in experiment [14], in [15], in experiment [17] and in experiment [19] was “inactive” each time. The Potency entry in [6], in experiment [8] and in experiment [9] was “inactive” throughout. For the same molecule, the molecule was classed as inactive in [13], in [16], in experiment [18], in [20], in experiment [21] and in experiment [22]. For the same molecule, the max response in experiment [5] (setting [23]) is -10.2%; in [5] (setting [24]) it was -15.1%.
Consider `N[C@H](C(=O)O)c1ccc(C(=O)O)c(O)c1`, for which the Potency result in [1], in [4], in experiment [12], in experiment [6], in experiment [7] and in experiment [9] was “inactive” in each case. Further, the Potency in experiment [2] was > 46 µM (inactive); in experiment [3], > 46 µM (inactive); in [8], 26.7 µM (active). Also, in [5] (at 57.5 µM (top of the series)), the activity change, negative = inhibition was 2.68% (inactive). Besides, the max response in [5] (setting [23]) is -19.5%; in experiment [5] (setting [24]) it was -17.3%.
